# Measurements: PubChem BioAssay
# Activity calls are given as the source filed them. Unless noted, no rule for the calls is given here.
# Legend:
# [1] = test system: Wnt5a (protein binding on small-molecule microarray); assay: small molecules binding Wnt5a protein – biophysical, small-molecule microarray, 635/667 nm fluorescence, primary screen (AID 1142); details: 635 nm fluorescence, higher = more signal;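 also: fluorescence read at 667 nm with signal to noise per printed feature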
# [2] = ATP-based viability of Huh7 replicon cells – cell-based, CellTiter-Glo luminescence, basal, 48 h, cytotoxicity control for HCV replication inhibitor project, primary screen (AID 1143); details: higher = more signal, called active from +8 up or from −8 down;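 also: Huh7 hepatoma cells carrying a hepatitis C replication reporter with no stimulus; test concentration not given here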
# [3] = Pseudomonas biofilm growth suppression – PAO1 strain, BacTiter-Glo luminescence, LB-PBS, primary screen (AID 1144); details: P. aeruginosa PAO1 biofilm, 12 h, higher = more signal
# [4] = basal CRE-LacZ reporter activity in PC12 – cell-based, unstimulated, primary screen (AID 1145); details: no forskolin, luminescence, 4.5 h, higher = more signal, called active from +8 up or from −8 down
# [5] = forskolin-driven CRE-LacZ activity in PC12 – cell-based, CRE-LacZ reporter, forskolin-stimulated, primary screen (AID 1146); details: luminescence, 4.5 h, higher = more signal, called active from +8 up or from −8 down;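 also: PC12 cells with 6xCRE LacZ reporter stimulated by forskolin 10 µM; beta-galactosidase reporter signal reflecting CREB driven transcription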
# [6] = molecular target: Streptavidin (Streptomyces avidinii) (UniProt P22629); assay: compounds binding control protein streptavidin – biophysical, small-molecule microarray, 635/667 nm fluorescence, artefact control for SMM compound annotation, primary screen (AID 1147); details: higher = more signal;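 also: signal reflects streptavidin binding to arrayed compounds as a control protein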
# Chain of Streptavidin (Streptomyces avidinii) (P22629 whole entry, looked up): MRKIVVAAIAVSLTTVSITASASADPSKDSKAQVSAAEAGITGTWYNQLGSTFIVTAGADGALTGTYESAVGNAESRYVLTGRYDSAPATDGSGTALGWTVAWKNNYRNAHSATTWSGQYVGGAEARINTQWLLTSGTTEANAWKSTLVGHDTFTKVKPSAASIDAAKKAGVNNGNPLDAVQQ
# [7] = probe aInhba binding on compound microarray – biochemical, small-molecule microarray, 635/667 nm fluorescence, primary screen (AID 1148); details: higher = more signal;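 also: score merges 667nm spot fluorescence with signal-to-noise for antibody binding to printed compounds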
# Torsin-1A (Homo sapiens) [8] = molecular target: Torsin-1A (Homo sapiens) (UniProt O14656); assay: TOR1A wild-type binding on microarray – cell lysate, small-molecule microarray, lysate, 635/667 nm, primary screen (AID 1149); details: COS7 hTOR1A-WT lysate, 635 nm fluorescence, higher = more signal
# Chain of Torsin-1A (Homo sapiens) (O14656 whole entry, looked up): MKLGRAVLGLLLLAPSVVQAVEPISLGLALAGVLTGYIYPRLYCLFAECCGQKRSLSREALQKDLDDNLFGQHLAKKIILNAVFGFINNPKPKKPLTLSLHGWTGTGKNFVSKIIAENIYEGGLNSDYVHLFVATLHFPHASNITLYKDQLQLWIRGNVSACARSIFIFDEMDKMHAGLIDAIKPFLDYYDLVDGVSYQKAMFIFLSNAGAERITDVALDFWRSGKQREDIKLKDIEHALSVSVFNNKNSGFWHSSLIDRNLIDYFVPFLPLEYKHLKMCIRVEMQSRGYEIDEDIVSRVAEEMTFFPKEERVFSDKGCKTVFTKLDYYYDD
# Torsin-1A (Homo sapiens) [9] = molecular target: Torsin-1A (Homo sapiens) (UniProt O14656); assay: torsin A mutant lysate binding on microarrays – cell lysate, small-molecule microarray, COS7 lysate, 635/667 nm fluorescence, primary screen (AID 1150); details: COS7 hTOR1A mutant lysate, 635 nm fluorescence, higher = more signal;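 also: score pools 667 nm emission and signal to noise measuring lysate protein binding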
# [10] = test system: Sonic hedgehog protein (Shh); assay: Sonic hedgehog microarray binding compounds – biochemical, small-molecule microarray, 635/667 nm fluorescence, primary screen (AID 1151); details: 635 nm fluorescence, higher = more signal;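 also: Shh protein binding to compounds spotted on small-molecule microarray slides; score combines spot fluorescence intensity with signal-to-noise across triplicate slides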
# [11] = optical density shifts of acrAB sulA E. coli – strain DRC41, OD650, 48 h, E. coli filamentation inducer project, primary screen (AID 1152); details: higher = more signal, called active from +8 up or from −8 down;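 also: E. coli MC1000 strain DRC41 lacking acrAB efflux pump and sulA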
# [12] = probe aLefty1 binding on compound microarray – biochemical, small-molecule microarray, 635/667 nm fluorescence, primary screen (AID 1153); details: higher = more signal;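 also: score merges spot fluorescence with signal-to-noise ratio from the scanned slide images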
# [13] = plasmodial surface anion channel blockers, osmotic lysis – cell-based, P. falciparum Indochina, OD700, 1 h, primary screen (AID 1154); details: P. falciparum Indochina infected RBC osmotic lysis, higher = more signal, called active from +8 up or from −8 down
# [14] = plasmodial surface anion channel blockers, osmotic lysis – cell-based, P. falciparum Indochina, OD700, 2 h, primary screen (AID 1155);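 also: lysis reports solute entry through the parasite surface anion channel PSAC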; details: P. falciparum Indochina infected erythrocytes, higher = more signal, called active from +8 up or from −8 down
# [15] = changes in parasitized red cell lysis, either direction – P. falciparum Indochina, OD700, 3 h, PSAC antagonist project, primary screen (AID 1156); details: P. falciparum-infected erythrocytes, osmotic lysis, higher = more signal, called active from +8 up or from −8 down
# [16] = plasmodial surface anion channel blockers, osmotic lysis – cell-based, P. falciparum Indochina, OD700, 18 h, primary screen (AID 1157); details: P. falciparum Indochina infected erythrocytes, osmotic lysis OD700, 18 h; higher = more signal, called active from +8 up or from −8 down
# [17] = S6 kinase pathway phospho-S6 level changes – cell-based, A549, cytoblot, luminescence, serum-stimulated, primary screen (AID 1158); details: 5 h, higher = more signal;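 also: serum-stimulated A549 lung adenocarcinoma cells; signal is phosphorylated S6 detected by cytoblot immunostaining with HRP secondary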
# [18] = molecular target: NADPH oxidase 2 (Homo sapiens) (UniProt P04839); assay: compounds shifting NOX2 Amplex Red fluorescence – cell-based, HEK293-NOX2, PMA-stimulated, NOX inhibitor project, primary screen (AID 1159); details: 45 min, higher = more signal, called active from +8 up or from −8 down; also: test concentration not given here
# Chain of NADPH oxidase 2 (Homo sapiens) (P04839 whole entry, looked up): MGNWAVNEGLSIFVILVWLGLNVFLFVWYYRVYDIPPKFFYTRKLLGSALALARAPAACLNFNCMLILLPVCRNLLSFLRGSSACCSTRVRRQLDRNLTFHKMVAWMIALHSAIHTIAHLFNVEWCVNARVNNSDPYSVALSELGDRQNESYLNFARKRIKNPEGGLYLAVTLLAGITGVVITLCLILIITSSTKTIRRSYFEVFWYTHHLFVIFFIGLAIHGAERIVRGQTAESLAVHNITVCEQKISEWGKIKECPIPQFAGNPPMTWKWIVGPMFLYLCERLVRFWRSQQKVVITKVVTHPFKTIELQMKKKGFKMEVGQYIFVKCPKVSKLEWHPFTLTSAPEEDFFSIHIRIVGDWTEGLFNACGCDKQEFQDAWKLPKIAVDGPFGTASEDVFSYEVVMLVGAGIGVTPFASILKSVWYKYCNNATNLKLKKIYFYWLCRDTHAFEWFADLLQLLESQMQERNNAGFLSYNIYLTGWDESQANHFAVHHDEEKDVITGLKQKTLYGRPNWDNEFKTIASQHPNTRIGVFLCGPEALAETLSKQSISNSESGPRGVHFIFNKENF
# [19] = molecular target: NADPH oxidase 4 (Homo sapiens) (UniProt Q9NPH5); assay: compounds shifting NOX4 Amplex Red fluorescence – cell-based, HEK293-NOX4, tetracycline-induced, NOX inhibitor project, primary screen (AID 1160); details: HEK293-NOX4, Amplex Red H2O2 fluorescence, 45 min; higher = more signal, called active from +8 up or from −8 down
# Chain of NADPH oxidase 4 (Homo sapiens) (Q9NPH5 whole entry, looked up): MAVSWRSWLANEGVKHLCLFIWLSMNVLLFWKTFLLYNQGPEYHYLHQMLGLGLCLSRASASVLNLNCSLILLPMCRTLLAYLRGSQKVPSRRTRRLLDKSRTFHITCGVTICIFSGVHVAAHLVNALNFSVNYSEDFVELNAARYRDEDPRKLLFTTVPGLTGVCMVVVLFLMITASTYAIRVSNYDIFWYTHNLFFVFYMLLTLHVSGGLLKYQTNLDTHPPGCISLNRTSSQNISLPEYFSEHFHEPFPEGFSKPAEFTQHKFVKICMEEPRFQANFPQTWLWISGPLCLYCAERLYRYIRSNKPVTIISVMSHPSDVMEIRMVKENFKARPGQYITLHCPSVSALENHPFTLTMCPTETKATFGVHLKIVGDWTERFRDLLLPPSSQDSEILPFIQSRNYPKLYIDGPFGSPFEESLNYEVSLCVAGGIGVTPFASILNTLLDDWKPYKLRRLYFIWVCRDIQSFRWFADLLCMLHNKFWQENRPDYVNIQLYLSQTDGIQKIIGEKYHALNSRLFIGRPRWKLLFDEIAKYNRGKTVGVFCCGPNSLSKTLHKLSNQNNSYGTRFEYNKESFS
# [20] = molecular target: NADPH oxidase 5 (Homo sapiens) (UniProt Q96PH1); assay: compounds shifting NOX5 Amplex Red fluorescence – cell-based, HEK293-NOX5, NOX inhibitor project, primary screen (AID 1161); details: HEK293-NOX5, ionomycin, 45 min, higher = more signal
# Chain of NADPH oxidase 5 (Homo sapiens) (Q96PH1 whole entry, looked up): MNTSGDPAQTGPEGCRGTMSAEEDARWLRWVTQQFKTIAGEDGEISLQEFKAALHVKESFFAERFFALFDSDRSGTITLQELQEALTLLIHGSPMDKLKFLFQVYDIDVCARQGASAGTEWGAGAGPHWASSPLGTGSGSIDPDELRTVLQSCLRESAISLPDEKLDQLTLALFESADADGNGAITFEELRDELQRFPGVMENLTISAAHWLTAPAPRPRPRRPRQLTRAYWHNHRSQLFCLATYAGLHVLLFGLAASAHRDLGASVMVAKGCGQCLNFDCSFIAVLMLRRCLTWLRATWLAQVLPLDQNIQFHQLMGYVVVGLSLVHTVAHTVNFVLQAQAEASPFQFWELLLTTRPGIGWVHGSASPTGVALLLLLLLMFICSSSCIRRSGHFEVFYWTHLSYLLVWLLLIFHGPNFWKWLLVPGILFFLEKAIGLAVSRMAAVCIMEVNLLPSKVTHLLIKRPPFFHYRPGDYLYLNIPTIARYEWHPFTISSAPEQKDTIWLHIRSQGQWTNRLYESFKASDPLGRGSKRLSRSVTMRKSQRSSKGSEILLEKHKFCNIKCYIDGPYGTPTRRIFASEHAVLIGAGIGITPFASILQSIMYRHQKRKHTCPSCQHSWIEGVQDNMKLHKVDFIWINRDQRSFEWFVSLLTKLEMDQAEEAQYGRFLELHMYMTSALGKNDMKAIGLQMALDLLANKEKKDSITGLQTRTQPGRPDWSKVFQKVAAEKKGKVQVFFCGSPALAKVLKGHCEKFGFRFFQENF
SMILES,composite z-score [1],z-score [2],z-score [3],z-score [4],z-score [5],composite z-score [6],composite z-score [7],composite z-score (Torsin-1A (Homo sapiens) [8]),composite z-score (Torsin-1A (Homo sapiens) [9]),composite z-score [10],z-score [11],composite z-score [12],z-score [13],z-score [14],z-score [15],z-score [16],z-score [17],z-score [18],z-score [19],z-score [20]
CC(c1ccccc1)C(O)C1C=CC2C(=O)N(C)C(=O)C2N1N(c1ccccc1)c1ccccc1 (stereo unspecified),0.156,0.066 (inactive),-0.131 (inactive),0.443 (inactive),0.696 (inactive),0.377,0.153,0.18,0.426,-0.586,-1.04 (inactive),0.391,1.02 (inactive),0.386 (inactive),0.625 (inactive),0.777 (inactive),-0.987,-0.735 (inactive),-0.411 (inactive),-0.649
COCCCNC(=O)[C@@]1(Sc2ccc(C)cc2)CC(=O)N(Cc2cc(C(F)(F)F)cc(C(F)(F)F)c2)[C@@H]1c1ccc(CO)cc1I,-0.265,-1.47 (inactive),–,1.01 (inactive),0.264 (inactive),-0.713,-0.123,-0.083,-0.693,-0.612,1.57 (inactive),0.162,2.3 (inactive),1.08 (inactive),-0.34 (inactive),0.278 (inactive),0.411,2.35 (inactive),-0.978 (inactive),1.75
Cc1ccc(S(=O)(=O)N2[C@@H](c3ccccc3)C(C(=O)O)=CC[C@H]2c2ccccc2)cc1,0.105,-0.498 (inactive),0.0815 (inactive),0.0707 (inactive),-0.303 (inactive),0.263,0.0631,0.195,-0.0024,-0.497,-1.57 (inactive),-0.0501,0.432 (inactive),0.798 (inactive),0.605 (inactive),0.83 (inactive),-0.259,-0.127 (inactive),-0.375 (inactive),-2.32
C=C(COC)C(=O)CC[C@H](OC(=O)c1ccccc1-c1ccccc1C(=O)O)c1cccc(OCCO)c1,2.01,-8.1 (active),-0.805 (inactive),0.102 (inactive),0.683 (inactive),-1.8,-0.0332,2.33,2.6,2.34,0.0418 (inactive),0.333,3.26 (inactive),1.91 (inactive),0.281 (inactive),1.36 (inactive),0.29,0.635 (inactive),0.112 (inactive),-2.96
COC(=O)[C@H]1[C@@H]2COc3ccccc3[C@H]2N[C@H]1C(=O)OC,-0.0215,0.508 (inactive),-0.411 (inactive),2.13 (inactive),-0.827 (inactive),-0.142,-0.118,0.425,0.775,0.264,0.896 (inactive),-0.0046,0.262 (inactive),-0.122 (inactive),-0.406 (inactive),-0.21 (inactive),0.12,-2.88 (inactive),0.28 (inactive),-1.9
O=C1O[C@H](c2ccccc2)[C@H](c2ccccc2)N2[C@H]1[C@@H](C(=O)Nc1nc3ccccc3s1)[C@]1(C(=O)Nc3ccc(C#CC4=CCCCC4)cc31)[C@H]2c1ccccc1OCCO,0.266,-4.26 (inactive),0.331 (inactive),0.619 (inactive),-0.0292 (inactive),0.841,0.0649,0.552,0.0083,1.63,-0.485 (inactive),0.179,1.96 (inactive),2.21 (inactive),0.344 (inactive),1.41 (inactive),-0.0532,0.76 (inactive),0.195 (inactive),0.963
O=C1OCC=C[C@H]2OC34C=CCN(Cc5ccccc5)C(=O)[C@H]3N(CCCCCO)C(=O)[C@@H]4[C@@H]12 (stereo partly specified),-0.341,-2.93 (inactive),–,-0.354 (inactive),-0.679 (inactive),-1.62,0.0282,-0.391,-0.605,-1.09,2.14 (inactive),-0.44,1.52 (inactive),-0.426 (inactive),-0.912 (inactive),-1.34 (inactive),1.19,2.15 (inactive),0.352 (inactive),1.51
C[C@H]1COC(=O)[C@H](Cc2ccccc2)NC(=O)[C@@H](C)COC(=O)[C@H](Cc2ccccc2)NC1=O,0.226,-2.12 (inactive),–,2.52 (inactive),-0.837 (inactive),1.65,-0.0523,1.18,0.654,1.13,-0.0556 (inactive),-0.239,0.162 (inactive),-0.643 (inactive),-0.295 (inactive),-1.93 (inactive),1.58,0.915 (inactive),0.838 (inactive),0.253
COC(=O)C[C@H]1O[C@]2(C(=O)N(C)c3ccccc32)[C@@H](C)[C@@H]1[Si](C)(C)c1ccc(OC)cc1,0.259,-4.23 (inactive),–,2.23 (inactive),-1.58 (inactive),0.781,0.138,0.639,0.236,0.661,2.42 (inactive),-0.139,2.79 (inactive),-1.17 (inactive),-0.168 (inactive),-2.34 (inactive),1.11,0.0822 (inactive),0.345 (inactive),-0.451
